Measured values taken from PubChem BioAssay AID493168 (National Center for Advancing Translational Sciences (NCATS), 2011).
Records with an inconclusive call do not appear. Unmarked numbers belong to inactive results. Activity calls are given as the source filed them. Calls follow the shape of the dose curve; as a rule, active = well fitted inhibition curve with a large enough effect; inconclusive = small, poorly fitted or top-dose-only effect, or effect the other way; inactive = flat fitted curve, though single readings scatter.

target: Ubiquitin carboxyl-terminal hydrolase 2 (Homo sapiens) (UniProt O75604); test: Confirmation Assay for Inhibitors of Ubiquitin-specific Protease USP2a Using CHOP2 as the Reporter; settings: USP2 core, Ub-CHOP2 coupled reporter fluorescence; series mostly up to 38.3 µM; activity change, negative = inhibition: at the top concentration; also: nearly all actives have a fitted effect of over 55% in size;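 as to activity change, negative = inhibition: plate controls were DMSO wells for no effect and full inhibition by NEM control for full effect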
Sequence (O75604 whole entry, looked up): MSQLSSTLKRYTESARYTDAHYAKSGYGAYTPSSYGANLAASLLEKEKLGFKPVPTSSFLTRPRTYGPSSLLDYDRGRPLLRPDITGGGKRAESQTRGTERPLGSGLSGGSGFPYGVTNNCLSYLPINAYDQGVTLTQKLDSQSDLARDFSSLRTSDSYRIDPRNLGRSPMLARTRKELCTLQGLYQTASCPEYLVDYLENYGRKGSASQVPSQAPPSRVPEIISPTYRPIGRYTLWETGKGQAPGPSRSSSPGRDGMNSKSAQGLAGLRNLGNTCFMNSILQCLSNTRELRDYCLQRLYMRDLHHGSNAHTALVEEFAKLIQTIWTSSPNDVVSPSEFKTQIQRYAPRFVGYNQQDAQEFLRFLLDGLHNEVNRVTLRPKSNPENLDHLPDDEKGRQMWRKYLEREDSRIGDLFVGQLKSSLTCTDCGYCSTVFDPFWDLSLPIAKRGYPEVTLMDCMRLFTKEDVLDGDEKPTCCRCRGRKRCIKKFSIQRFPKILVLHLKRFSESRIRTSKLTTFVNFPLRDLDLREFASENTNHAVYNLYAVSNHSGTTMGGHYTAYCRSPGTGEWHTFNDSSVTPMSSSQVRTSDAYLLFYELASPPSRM
Outline: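 Ub-CHOP2 cleavage coupled to reporter activation was read by fluorescence after 60 min at RT, with 25 nM final Ub-CHOP2 and substrate. Enzyme (10 nM final USP2 core) first sat 30 min with compound; data were normalized to NEM and fitted to concentration-response curves.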
Potency is read from the fitted curve at half-maximal effect.

| SMILES | activity change, negative = inhibition | Potency |
| --- | --- | --- |
| COC(=O)c1nnn(-c2nonc2N)c1CSc1ccccn1 | -1.34% |  |
| CN(c1cccc(NC(=O)Nc2cccc(Cl)c2)c1)S(C)(=O)=O | 0.956% |  |
| N#Cc1cccc(C(=O)N(CCc2ccccc2)Cc2cccs2)c1 | -0.668% |  |
| O=C(CC(C(=O)O)C1CCCO1)NCCc1ccc2c(c1)OCO2 (stereo not given) | 4.46% |  |
| CN1CCN(Cc2c(O)ccc3c(=O)c(Oc4ccccc4Cl)c(C(F)(F)F)oc23)CC1 | 4.61% |  |
| CC1CCCCN1CCNC(=O)CC1Oc2ccccc2NC1=O (stereo not given) | 5.53% |  |
| Nc1cc(=O)[nH]c(SCc2cccc(Cl)c2)n1 | 2.19% |  |
| C=CCn1c(N)c(C(=O)NCc2cccnc2)sc1=S | -0.483% |  |
| COc1ccc(-c2[nH]ncc2/C=C(/C#N)C(=O)NC2CCCCC2)cc1 | 5.96% |  |
| CSC1=NCCN1C(=O)Cc1ccc(F)cc1 | -3.7% |  |
| Cc1ccc(C)n1-c1cc(S(=O)(=O)N2CCOCC2)ccc1N1CCCC1 | -0.614% |  |
| O=C(CSc1nnnn1-c1ccc(F)cc1)c1ccc(O)c(O)c1 | -2.57% |  |
| Cc1ccc(-c2nc(N/N=C/c3ccncc3)c3ccccc3n2)cc1 | -3.08% |  |
| O=C(c1ccco1)N1CCN(C(c2cccs2)c2sc3ncnn3c2O)CC1 (stereo not given) | 1.39% |  |
| O=[N+]([O-])/C(C(Cl)=C(Cl)Cl)=C(\Sc1ccccc1)N1CCCCC1 | -3.41% |  |
| C[C@H](CO)N1C[C@H](C)[C@@H](CN(C)S(=O)(=O)c2cccs2)Oc2c(NC(=O)Nc3ccc4c(c3)OCO4)cccc2C1=O | 1.42% |  |
| O=c1cc2oc3cc(O)c(O)cc3c(-c3ccccc3[N+](=O)[O-])c-2cc1O |  | 18.5 µM (active) |
| Cc1ccc(C(=O)NCc2ccc3c(c2)OCO3)cc1N1CCCC1=O | -2.42% |  |
| O=C(O)C1Nc2c(O)cc(Cl)c([N+](=O)[O-])c2C2C=CCC12 (stereo not given) |  | 9.27 µM (active) |
| Fc1ccc(-c2nnn(Cc3nc4ccccc4s3)n2)cc1 | -2.22% |  |

| SMILES | activity change, negative = inhibition | Potency |
| --- | --- | --- |
| COc1ccccc1C1NC(c2ccccc2OC)C(C)C(=O)C1C (stereo not given) | 1.67% |  |
| Nn1c(Nc2ccccc2)nc2ccccc2c1=O | 5.37% |  |
| Cc1cccc(NCc2nc(-c3ccccc3)no2)c1 | -0.935% |  |
| COC(=O)CCC(=O)Nc1sc2c(c1C#N)CCCC2 | 6.97% |  |
| Cc1cc(SCC(=O)Nc2ccccc2)nc(C)n1 | -0.745% |  |
| CC(C)C(=O)Nc1ccc(C(=O)N2CCCCCC2)cc1 | -1.8% |  |
| CN(C)c1ccc(/C=C(/NC(=O)c2ccccc2)C(=O)N/N=C/c2ccc([N+](=O)[O-])c(O)c2)cc1 | -15.8% |  |
| CC(=O)Nc1cc[n+](CC(=O)c2ccc(Cl)cc2)cc1 | 2.54% |  |
| CC(OC(=O)c1nsc(Cl)c1Cl)C(=O)NCc1ccco1 (stereo not given) | -1.99% |  |
| Cc1cc(/C=C2\C(=N)N3N=C(c4ccco4)SC3=NC2=O)c(C)n1Cc1ccccc1 |  | 16.5 µM (active) |
| CC(=O)C1=C(O)C(=O)N(c2nnn(C)n2)C1c1cccs1 (stereo not given) | -0.108% |  |
| C#CCOCCOCCOCCNc1nc(N2CCN(C(=O)CCCCCCCCCCNC(=O)[C@@H](CCC(=O)O)n3cc(CCCCCN)nn3)CC2)nc(N2CCN(C(=O)CCCCCCCCCCNC(=O)[C@H]([C@@H](C)CC)n3cc(CCCCCN)nn3)CC2)n1 |  | 11.7 µM (active) |
| NS(=O)(=O)c1cc(C(=O)NC2CCSc3ccccc32)ccc1Cl (stereo not given) |  | 13.1 µM (active) |
| Cc1ccc(O)c(CC(C)C)n1 | -2.58% |  |
| CCOc1ccc(Cn2c(=O)sc3ccccc32)cc1OC | -0.436% |  |
| CCn1c(COc2ccccc2)nnc1SCC(=O)CC(=O)Nc1ccccc1OC | -1.21% |  |
| CCC(C)NC(=O)C1CN(S(=O)(=O)c2ccccc2)CCN1S(=O)(=O)c1ccccc1 (stereo not given) | 3.46% |  |
| COc1cccc(NC(=O)Cc2ccccc2)c1 | 0.289% |  |
| CSc1ncccc1C(=O)OCC(=O)N1CCOCC1 | -1.33% |  |
| O=C(Nc1ccncc1)c1ccc(S(=O)(=O)Nc2ccccc2)cc1 |  | 14.7 µM (active) |
